Several values for one entry are separate records, joined by “and”; a condition that tells them apart may be missing. Equal entries are not always repeated. Hit rate of the full screen: of about 360,000 compounds, about 6,200 (1.7%) were called active. This is one part of a sample in which actives are shown more often than they occur.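 How the source made its calls: active means inhibition of at least 50% at 20 µM; inactive means the rest.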
assay: Peg3 promoter-driven luciferase inhibitors, primary screen, cell-based, HeLa, luciferase luminescence (AID 588405); conditions: HeLa PEG-Prom luciferase reporter, overnight, at 20 µM, hits give high values

With CC1(C(=O)NCc2cccc3ccccc23)CCN1Cc1ccc(-c2ccccc2)o1 (stereo unspecified) as the compound, how does the inhibition read?
Its inhibition is 21.9% (inactive).

With CCCOc1ccc(F)cc1-c1cc(C(=O)Nc2ccc(F)c(Cl)c2)[nH]n1 as the compound, how does the inhibition read?
The inhibition was 25.8% (inactive).

Which inhibition does the source give for CC1(C(=O)NS(=O)(=O)c2ccc(C#N)cc2)CCN1C(=O)c1ccc(C2CCCCC2)cc1 (stereo unspecified) here?
The inhibition was -8.94% (inactive).

For COCOc1cccc(CN2CCC(C)(Oc3ccc(SC)cc3)C2)c1 (stereo unspecified), which inhibition is on record?
Its inhibition is -1.46% (inactive).

With Cc1cc(=O)oc2cc(OCC(=O)Nc3nnc(C4CC4)s3)ccc12 as the compound, how does the inhibition read?
Its inhibition is 2.23% (inactive).

Which inhibition does the source give for CCN(CC)CCCNC(=S)N(CCO)Cc1cc2cc3c(cc2[nH]c1=O)OCO3 here?
The inhibition was 5.64% (inactive).

For O=C(CSc1cccc2cccnc12)N/N=C/c1cccnc1, which inhibition is on record?
The inhibition was 74.3% (active).

For COc1ccc(-c2csc3ncnc(N4CCN(S(=O)(=O)c5ccccc5C#N)CC4)c23)cc1, which inhibition is on record?
Its inhibition is 33.6% (inactive).

With Cc1c(C)n(Cc2ccc(Cl)cc2)c2ccc(C(=O)NCCCN3CCOCC3)cc12 as the compound, how does the inhibition read?
Its inhibition is 47.1% (inactive).

For O=C(NCc1ccccc1Cl)c1csc([C@@H]2O[C@H](CO)[C@@H](O)[C@H]2O)n1, which inhibition is on record?
Its inhibition is 9.43% (inactive).

For Clc1cccc(-c2nc(NCC3CCCO3)c3ccccc3n2)c1 (stereo unspecified), which inhibition is on record?
Its inhibition is 17.2% (inactive).

With COC(=O)[C@@H]1C[C@@]2(O)[C@H](O)[C@H](O)[C@H](O)C[C@H]2N1Cc1ccc(C(C)(C)C)cc1 as the compound, how does the inhibition read?
Its inhibition is 2.16% (inactive).

Which inhibition does the source give for Cc1ccc2nc(-c3ccccc3)c(CC3CCCCC3)n2c1 here?
Its inhibition is -146% (inactive).

With CC(C)CNC(=O)C1(C)CCCN1C(=O)CSc1ccccc1 (stereo unspecified) as the compound, how does the inhibition read?
The inhibition was -0.74% (inactive).

For CCCC[C@@H]1CN=C(N)N1CCc1cccc(F)c1, which inhibition is on record?
Its inhibition is 2.77% (inactive).

For COc1cccc(NC(=O)C2(C)CCN2C(=O)CCC2CCCC2)c1 (stereo unspecified), which inhibition is on record?
Its inhibition is 9.97% (inactive).

Which inhibition does the source give for C=CC[C@@H](CC(=O)N[C@H](CO)Cc1ccccc1)C(=O)N[C@H](C)COC(=O)[C@@H](CC=C)Cc1ccc(F)cc1 here?
The inhibition was 12.6% (inactive).

Which inhibition does the source give for O=C(NCc1cccnc1)c1cc(C2CCCN(C(=O)C3CCCCC3)C2)on1 (stereo unspecified) here?
The inhibition was 3.87% (inactive).

Which inhibition does the source give for Cc1cc(-c2n[nH]c(=S)n2/N=C/C(Br)=C/c2ccccc2)n[nH]1 here?
The inhibition was 101% (active).

With Cc1ccc(-c2nn(-c3ccccc3)cc2/C=C2\SC(=S)N(CCCCCC(=O)O)C2=O)o1 as the compound, how does the inhibition read?
Its inhibition is -22.9% (inactive).

For CCC1CCCCN1CCCNC(=O)c1cc2c(Cl)nc3ccccc3c2s1 (stereo unspecified), which inhibition is on record?
The inhibition was 100% (active).

For COc1cccc(-c2cc3nc(NCc4ccccc4OC)n(C)c(=O)c3s2)c1, which inhibition is on record?
The inhibition was -50% (inactive).

Which inhibition does the source give for O=C(O)C#Cc1cccc2ccccc12 here?
The inhibition was 12.5% (inactive).

For CCCc1nc2c3ccccc3ccn2c1Cc1ccccc1C(F)(F)F, which inhibition is on record?
The inhibition was -16% (inactive).

For Fc1cccc(Cc2c(-c3ccc(Cl)cc3)nc3ccc(Cl)cn23)c1, which inhibition is on record?
The inhibition was -75.2% (inactive).

Which inhibition does the source give for COc1ccc(C2CC(c3ccccc3)=NN2C(=O)CSc2nccc(=O)[nH]2)cc1 (stereo unspecified) here?
The inhibition was -109% (inactive).

Which inhibition does the source give for Cc1ccc(C(=O)N/C(=C/c2ccc(-c3cccc([N+](=O)[O-])c3)o2)C(=O)NCCCN(C)C)cc1 here?
The inhibition was 103% (active).

Which inhibition does the source give for C=C(C)Cn1c(N2CCCC2)nc2c1c(=O)[nH]c(=O)n2C here?
Its inhibition is -3.39% (inactive).

For Brc1ccc(-c2noc(-c3ccccc3)n2)o1, which inhibition is on record?
Its inhibition is -291% (inactive).

For NC(Cc1ccccc1)c1csc(Nc2cc(Oc3ccccc3)ncn2)n1 (stereo unspecified), which inhibition is on record?
The inhibition was 54.6% (active).

For CN[C@H]1C[C@H]2c3cc(Oc4ccccc4C)ccc3CCN2C(=O)[C@H]1[C@H](C)O, which inhibition is on record?
The inhibition was -28.3% (inactive).

For Cc1nc2ccccc2nc1CC(O)(c1ccccc1)c1ccccc1, which inhibition is on record?
Its inhibition is -1.32% (inactive).

Which inhibition does the source give for CC(C#N)OC(=O)c1cccnc1SCC(=O)Nc1ccc2c(c1)OCO2 (stereo unspecified) here?
Its inhibition is -92% (inactive).

With O=c1c2ccccc2ncn1/N=C/c1ccccc1 as the compound, how does the inhibition read?
Its inhibition is -247% (inactive).

With Cc1ccccc1C(CC(=O)c1cccs1)C(C#N)C#N (stereo unspecified) as the compound, how does the inhibition read?
The inhibition was 98.4% (active).

Which inhibition does the source give for CN1CCc2ccccc2C1Cc1ccccc1NC(=O)c1sc2ccccc2c1Cl (stereo unspecified) here?
Its inhibition is -137% (inactive).

For CC(C)c1cc(C(=O)NC2CCCCCC2)c2ccccc2n1, which inhibition is on record?
The inhibition was -6.57% (inactive).

For O=C(c1[nH]ncc1-c1ccc(Cl)cc1)C1CO1 (stereo unspecified), which inhibition is on record?
The inhibition was 52% (active).

For CC1(Cc2cccc(C#N)c2)C(=O)Nc2ccc(-c3cccc(C(F)(F)F)c3)cc21 (stereo unspecified), which inhibition is on record?
Its inhibition is 37% (inactive).

With FC(F)(F)Oc1ccccc1C(c1nnnn1C1CCCCC1)N1CCN(C/C=C/c2ccccc2)CC1 (stereo unspecified) as the compound, how does the inhibition read?
The inhibition was -12.9% (inactive).

Which inhibition does the source give for CCCCSc1[nH]c(=O)c(C(=O)OCC)cc1C#N here?
The inhibition was 3.02% (inactive).

Which inhibition does the source give for CCOC(=O)c1c(-c2ccccc2)oc2cc(Br)c(O)c(C=O)c12 here?
The inhibition was 69.1% (active).

With CN(C)C(=O)CCc1ccc2c3c([nH]c2c1)[C@]1(CCC2CCCC2)[C@@H](C(=O)N2CCOCC2)C[C@H](CC(=O)NCc2ccco2)C(=O)N1CC3 as the compound, how does the inhibition read?
Its inhibition is 0.84% (inactive).

With CSc1ccc(CNC(=O)C2(C)CCCN2C)cc1 (stereo unspecified) as the compound, how does the inhibition read?
Its inhibition is 7.21% (inactive).

For COc1ccc(C(C)(NC(C)=O)c2nc(-c3ccc(S(C)(=O)=O)cc3)cs2)cc1 (stereo unspecified), which inhibition is on record?
Its inhibition is 7.41% (inactive).

With FC(F)(F)c1ccccc1Cc1c(-c2ccccc2)nc2c3ccccc3ccn12 as the compound, how does the inhibition read?
Its inhibition is -34.1% (inactive).

For CCN1CCC2(CC1)N=C(c1ccc(F)cc1)C(=S)N2C(=O)c1ccc(C)cc1, which inhibition is on record?
Its inhibition is 90% (active).

With CCCS(=O)(=O)NC(=O)C1(C)CCCN(C(=O)c2cc(C)on2)C1 (stereo unspecified) as the compound, how does the inhibition read?
Its inhibition is 9.06% (inactive).

Which inhibition does the source give for CC1(C(=O)Nc2cccnc2)Cc2c(-c3ccccc3)ccnc2O1 (stereo unspecified) here?
Its inhibition is 13.4% (inactive).

With COc1ccc(NC(=O)/C(N=Nc2cccc(S(=O)(=O)Nc3ccc(SC(F)F)cc3)c2)=C(\C)O)cc1 as the compound, how does the inhibition read?
Its inhibition is 50.3% (active).

With COc1ccc(-c2cc3c(c4c2ccn4C)C2CCC3C2)cn1 (stereo unspecified) as the compound, how does the inhibition read?
Its inhibition is -6.53% (inactive).

With CSc1nnnn1-c1c(C)cc(C)cc1C as the compound, how does the inhibition read?
Its inhibition is 7.96% (inactive).

For COc1ccc(NC(=O)C(Br)C(C)C)cc1 (stereo unspecified), which inhibition is on record?
The inhibition was -6.38% (inactive).

With O=C(NC(c1ccc(-c2ccccc2)cc1)c1cnccn1)C1CCN(CCOc2ccc(Cl)cc2Cl)CC1 (stereo unspecified) as the compound, how does the inhibition read?
Its inhibition is 37.4% (inactive).

For COc1ccc(NC(=O)c2cc(=O)[nH]c3ccccc23)cc1S(=O)(=O)N1CCOCC1, which inhibition is on record?
The inhibition was -0.23% (inactive).

Which inhibition does the source give for CC[C@H]1CN2CCc3cc(OC)c(OC)cc3[C@@H]2C[C@@H]1C[C@H]1NCCc2cc(OC)c(OC)cc21 here?
The inhibition was 95% (active).

Which inhibition does the source give for O=c1cc(CN2CCCCCCC2)c2c(ccc3ccccc32)o1 here?
Its inhibition is 9.42% (inactive).

With Cc1cc(C)nc(S/C=C/C(=O)c2ccccc2)n1 as the compound, how does the inhibition read?
Its inhibition is 109% (active).

With CCC(C)(C)c1ccc(Oc2ccc(NC(=O)COC(=O)C3=COCCO3)cc2)cc1 as the compound, how does the inhibition read?
Its inhibition is 11.8% (inactive).

With COc1ccc(NC(=O)C2Cc3c(-c4cccc(NC(C)=O)c4)ccnc3O2)cc1OC (stereo unspecified) as the compound, how does the inhibition read?
The inhibition was 24% (inactive).

Which inhibition does the source give for CN(CCOc1ccc(CC2SC(=O)NC2=O)cc1)c1ccccn1 (stereo unspecified) here?
The inhibition was -26.7% (inactive) and -30.1% (inactive).
